According to the supplement of paper PMC3342239:
Structures can show the parent of a compound that is named as a salt.

What follows are molecules tested on Saccharomyces cerevisiae (assay: fraction of cells in G1 phase (DNA content, flow cytometry); higher = more cells with unreplicated DNA (G1 delay)). Conditions: temperature: 30 C; YPD; JTY2953 pdr5 snq2 (sensitized); drug added to: cultures diluted from stationary phase; 6-7 h.
Procedure, shortened: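 S. cerevisiae in YPD at 30°C was treated with library drugs, with DMSO-only wells as reference. Sensitized JTY2953 cultures diluted 1∶200 from overnight received a final 20 µg/ml and were fixed after 6–7 h; other runs dosed dividing JTY2953 (fixed 6 h later) or BY4741 (4.33 h later). Ethanol-fixed cells were stained with SYTOX Green and 10,000 events read by flow cytometry. G1 fraction is the Dean-Jett-Fox G1 peak area over G1 plus G2/M areas.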

| Structure (SMILES) | fraction of cells in G1 phase |
| --- | --- |
| C=C[C@H]1CN2CC[C@H]1C[C@H]2[C@H](O)c1ccnc2ccc(OC)cc12 [Quinine] (55.417 µM) | 0.5 |
| COc1cc2c(cc1OC)C(=O)C(CC1CCN(Cc3ccccc3)CC1)C2 (stereo unspecified) [Donepezil HCl] (48.0769 µM) | 0.515 |
| CC(C)C[C@H](NC(=O)[C@H](Cc1ccccc1)NC(=O)c1cnccn1)B(O)O [Bortezomib] (52.0499 µM) | 0.4 |
| CCN(Cc1ccncc1)C(=O)C(CO)c1ccccc1 (stereo unspecified) [Tropicamide] (70.3331 µM) | 0.521 |
| CN(C)CCCN1c2ccccc2CCc2ccccc21 [Imipramine HCl] (71.3225 µM) | 0.524 |
| COC(=O)CCc1ccc(OCC(O)CNC(C)C)cc1 (stereo unspecified) [Esmolol] (67.7089 µM) | 0.459 |
| C[C@]12CC[C@@H]3c4ccc(O)cc4CC[C@H]3[C@@H]1CCC2=O [Estrone] (73.9714 µM) | 0.508 |
| O=C(NCCO[N+](=O)[O-])c1cccnc1 [Nicorandil] (94.7066 µM) | 0.516 |
| Clc1ccc2c(c1)C(N1CCNCC1)=Nc1ccccc1O2 [Amoxapine] (63.737 µM) | 0.581 |
| OCCOCCN1CCN(C2=Nc3ccccc3Sc3ccccc32)CC1 [Quetiapine fumarate] (22.6473 µM) | 0.499 |
| OCc1cc(C(O)CNCCCCCCOCCCCc2ccccc2)ccc1O (stereo unspecified) [Salmeterol] (48.1257 µM) | 0.472 |
